This note sets out measurements from the supplement of paper PMC12645437, “Orthogonal IMiD-Degron Pairs Induce Selective Protein Degradation in Cells” (ACS Chemical Biology, 2025).

In all, about 8,300 sequences were measured (“log2 fold change of degron read counts, EGFP-low vs EGFP+ sorted cells (limma voom), compound-induced degradation”: median about -1.1, highest 2% from about 3.2 on). The sample as a whole holds a higher share of the highest values than the screen did.

The experiment deals with T1, CRBN, Q96SW2.
T1 chain: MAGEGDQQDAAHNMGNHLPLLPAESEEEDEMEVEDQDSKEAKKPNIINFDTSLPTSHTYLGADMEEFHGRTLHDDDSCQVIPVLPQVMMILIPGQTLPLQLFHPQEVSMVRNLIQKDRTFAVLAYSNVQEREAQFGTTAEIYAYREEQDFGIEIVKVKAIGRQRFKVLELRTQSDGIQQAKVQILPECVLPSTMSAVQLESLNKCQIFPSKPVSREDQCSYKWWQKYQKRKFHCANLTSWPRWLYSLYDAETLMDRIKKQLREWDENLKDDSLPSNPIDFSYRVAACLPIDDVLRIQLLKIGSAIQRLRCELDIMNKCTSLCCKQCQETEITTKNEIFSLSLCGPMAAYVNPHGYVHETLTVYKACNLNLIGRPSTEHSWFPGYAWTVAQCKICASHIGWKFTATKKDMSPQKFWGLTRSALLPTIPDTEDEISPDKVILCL
Nature of the experiment: log2 fold change of degron read counts, EGFP-low vs EGFP+ sorted cells (limma voom), compound-induced degradation; higher = more compound-induced degradation of the degron-EGFP fusion; degrons are variants of IKZF1/3 zinc finger 2; compound dose not given here. Particulars: Jurkat, 18 h.

Setting [1] is: compound: compound 19 (5-tert-butyl-thalidomide).
The mark [2] stands for this setting: compound: compound 22 (5-morpholino-thalidomide).
Setting [3] is: compound: compound 33 (diphenyl IMiD analogue).
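Note: pooled lentiviral library of zinc finger degron-EGFP fusions in mCherry-positive Jurkat cells, FACS-sorted after compound exposure, with degron abundance counted by next-generation sequencing.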

Regarding FYCEICGRMFTQKGNLLRHIKL [46F_47Y_49E_50I_52G_53R_54M_55F_67L_, Q9UKT9], the “log2 fold change of degron read counts” value under setting [1] came to 1.51, the “log2 fold change of degron read counts” value under setting [2] amounted to 1.03, the “log2 fold change of degron read counts” value under setting [3] was 1.08 and the “log2 fold change of degron read counts” value (compound: thalidomide) was -0.729.

As to FWCPQCGATFTQKGNLLRHIKL [46F_47W_49P_50Q_52G_53A_54T_55F_67L_, Q9UKT9], the “log2 fold change of degron read counts” value is -0.373 under setting [1], 1.49 under setting [2], 0.797 under setting [3] and -1.24 (compound: thalidomide).

For FMCDQCGAAFTQKGNLLRHIKL [46F_47M_49D_50Q_52G_53A_54A_55F_67L_, Q9UKT9], the “log2 fold change of degron read counts” value is, setting by setting: under setting [1], -1.96; under setting [2], -2.12; under setting [3], 0.439; (compound: thalidomide) -2.32.

For the sequence LYCNQCGFLCTQKGNLLRHIKL [46L_47Y_49N_50Q_52G_53F_54L_55C_67L_, Q9UKT9], the “log2 fold change of degron read counts” value was -1.29 under setting [1], -1.42 under setting [2], -1.67 under setting [3] and -1.29 (compound: thalidomide).

On to FECEICGRSFTQKGNLLRHIKL [46F_47E_49E_50I_52G_53R_54S_55F_67L_, Q9UKT9], for which the “log2 fold change of degron read counts” value under setting [1] is -2.51, the “log2 fold change of degron read counts” value under setting [2] was -3.16, the “log2 fold change of degron read counts” value under setting [3] is -1.24 and the “log2 fold change of degron read counts” value (compound: thalidomide) is -1.32.

Regarding FNCEQCGAWFTQKGNLLRHIKL [46F_47N_49E_50Q_52G_53A_54W_55F_67L_, Q9UKT9], the “log2 fold change of degron read counts” value is -2.53 under setting [1], -2.58 under setting [2], -2.99 under setting [3] and -2.13 (compound: thalidomide).

For the sequence FLCDICGADFTQKGNLLRHIKL [46F_47L_49D_50I_52G_53A_54D_55F_67L_, Q9UKT9], the “log2 fold change of degron read counts” value under setting [1] is -2.36, the “log2 fold change of degron read counts” value under setting [2] was -3.49, the “log2 fold change of degron read counts” value under setting [3] was -2.12 and the “log2 fold change of degron read counts” value (compound: thalidomide) was -2.22.

Take FHCPICGRNFTQKGNLLRHIKL [46F_47H_49P_50I_52G_53R_54N_55F_67L_, Q9UKT9]: the “log2 fold change of degron read counts” value runs as follows: under setting [1], -0.818; under setting [2], -0.983; under setting [3], -0.208; (compound: thalidomide) -0.527.
